# Assay results taken from ChEMBL document CHEMBL3988442, “University of Dundee, Small-Polar-MMV Screening Library” (2021).
# Screen size: about 66,000 compounds; about 960 (1.5%) showed an effect of 50% or more. Many of the other results were omitted from the sample, so strong results are more common in it than they were.
# Test system: Trypanosoma brucei
# Test: Trypanosoma brucei 72 hour study
# Format: functional, organism-based
# Parameters: scale not given: in the data most compounds retested in dose-response had high values
compound,measurement,setting,value
CC(C)N1CCC(N2CCC(C(=O)N(C)C)CC2)CC1.O=C(O)C(F)(F)F.O=C(O)C(F)(F)F,Percent Effect,"30.3 µM, […]",-22.06%
COC(=O)C1CCN(C(=O)c2cc(Br)ccc2-n2cnnn2)CC1,Percent Effect,"30 µM, 30.03 µM",-52.11%
CC(C)N1CCCC(C(=O)N2CCN(c3nsc4ccccc34)CC2)C1 (stereo not drawn),Percent Effect,"30.3 µM, […]",50.26%
NC(=O)N1CCCC(C(=O)N2CCN(c3nsc4ccccc34)CC2)C1 (stereo not drawn),Percent Effect,"30.3 µM, […]",39.11%
CCN1CC(C(=O)N2CCN(c3nsc4ccccc34)CC2)CCC1=O (stereo not drawn),Percent Effect,"30.3 µM, […]",18.26%
CN(C)C(=O)c1cnc2n1CCN(Cc1cccnc1)C2.O=C(O)C(F)(F)F.O=C(O)C(F)(F)F,Percent Effect,"30.3 µM, […]",-389.6%
O=C(O)C(F)(F)F.O=C(O)C(F)(F)F.O=C(O)C(F)(F)F.c1ccc(CN2CCc3c(COCC4CC4)cncc3C2)nc1,Percent Effect,"30.3 µM, […]",-75.06%
CN1C[C@@H](N)C[C@H]1C(=O)N1CCC(CCCc2ccccc2)CC1,Percent Effect,"30 µM, 30.03 µM",-31.74%
OC1(CN2CCCCC2)CCN(c2ccc(C(F)(F)F)cn2)C1 (stereo not drawn),Percent Effect,"30.3 µM, […]",3.051%
N#CC1=C(N)Nn2c(nnc2-c2ccccc2F)S1,Percent Effect,"30 µM, 30.03 µM",-51.04%
CCn1cc(CNc2ccc3nccnc3c2)cn1,Percent Effect,"30 µM, 30.03 µM",99.73%
CCn1cc(CNc2ccc(F)c(N3CCCS3(=O)=O)c2)cn1,Percent Effect,"30 µM, 30.03 µM",-16.14%
CCn1cc(CNc2ccc(Br)c(OC)c2)cn1,Percent Effect,"30 µM, 30.03 µM",-16.49%
Nc1nc(O)cc(N2CCC(c3cc(Cc4ccccc4)n[nH]3)CC2)n1,Percent Effect,"30.3 µM, […]",-102.6%
Nc1cc(N2CCC(c3cc(Cc4ccccc4)n[nH]3)CC2)ccn1,Percent Effect,"30.3 µM, […]",99.46%
Nc1nccc(N2CCC(c3cc(Cc4ccccc4)n[nH]3)CC2)n1,Percent Effect,"30.3 µM, […]",36.98%
COc1cccc(C(=O)NCC(c2cccn2C)N2CCCC2)c1OC (stereo not drawn),Percent Effect,"30.3 µM, […]",-16.52%
COc1ccc(C(=O)NCC(c2cccn2C)N2CCCC2)cc1OC (stereo not drawn),Percent Effect,"30.3 µM, […]",-9.189%
COc1cccc(OC)c1C(=O)NCC(c1cccn1C)N1CCCC1 (stereo not drawn),Percent Effect,"30.3 µM, […]",99.38%
CO[C@@H]1CCN(C(=O)Cc2ccsc2)[C@H]1Cc1cccnc1.O=C(O)C(F)(F)F,Percent Effect,"30.3 µM, […]",-12.88%
Cc1cccc(COC[C@H]2CC[C@H]3[C@H](CCN3C(=O)CC3CC3)O2)n1.O=C(O)C(F)(F)F,Percent Effect,"30 µM, 30.03 µM",22.76%
CCOc1ccc(CN[C@@H]2COC[C@H]2c2ccc(F)cc2)cc1.O=C(O)CC(O)(CC(=O)O)C(=O)O,Percent Effect,"30.3 µM, […]",-47.65%
COCCN1C[C@H]2CC[C@@H]1CN(C(=O)CCn1cc(Cl)cn1)C2,Percent Effect,"30.3 µM, […]",4.772%
Cc1nc2c(c(NCC3Cc4ccccc4CN3C)n1)CCNCC2 (stereo not drawn),Percent Effect,"30.3 µM, […]",15.13%
Cc1nc2c(c(NCc3cc4ccccc4s3)n1)CCNCC2,Percent Effect,"30.3 µM, […]",99.88%
Cc1nc2c(c(NCC(O)c3ccccc3Cl)n1)CCNCC2 (stereo not drawn),Percent Effect,"30 µM, 30.03 µM",-31.73%
Cc1nc2c(c(NCc3nc4ccccc4s3)n1)CCNCC2,Percent Effect,"30.3 µM, […]",53.81%
Cc1nc(CNc2nc(-c3ccco3)nc3c2CCNCC3)n[nH]1,Percent Effect,"30 µM, 30.03 µM",14.93%
Cc1nc2c(c(NCc3ccc(-c4ccccn4)s3)n1)CCNCC2,Percent Effect,"30.3 µM, […]",42.43%
CC(C)CN1CCO[C@H]2CCN(c3cnccn3)CC[C@@H]21.O=C(O)C(F)(F)F,Percent Effect,"30.3 µM, […]",-43.11%
CCCS(=O)(=O)N1C[C@H]2C[C@H](C(=O)N3CCCC3)[C@@H](C1)O2,Percent Effect,"30.3 µM, […]",-3.417%
Cc1occc1C(=O)N1C[C@@H]2OCCN(C(C)C)[C@@H]2C1.O=C(O)C(F)(F)F,Percent Effect,"30 µM, 30.03 µM",5.268%
CS(=O)(=O)N1CCN(CC(O)COc2ccc(Cl)cc2)CC1 (stereo not drawn),Percent Effect,10 µM,-47.15%
Cc1csc(CN2CCC[C@]3(C[C@@H](OCC4CC4)CO3)C2)n1.O=C(O)C(F)(F)F,Percent Effect,"30 µM, 30.03 µM",-17.53%
Cc1cc(F)ccc1CN1CCCC(O)(CN2CCCC2)C1 (stereo not drawn),Percent Effect,"30.3 µM, […]",54.93%
OC1(CN2CCCC2)CCCN(Cc2ccc(F)cc2Cl)C1 (stereo not drawn),Percent Effect,"30 µM, 30.03 µM",-4.937%
Cc1cc(F)ccc1CN1CCC(O)(CN2CCCCC2)C1 (stereo not drawn),Percent Effect,"30 µM, 30.03 µM",-52.45%
CN(C)CCN(Cc1ccccn1)Cc1ccnn1C1CCCCO1.O=C(O)CC(O)(CC(=O)O)C(=O)O (stereo not drawn),Percent Effect,"30.3 µM, […]",-14.13%
Cn1nnc2c1C(COCC1CC1)CN(Cc1ccoc1)C2.O=C(O)C(F)(F)F (stereo not drawn),Percent Effect,"30 µM, 30.03 µM",5.795%
Cc1ccnc(N2Cc3cnn(Cc4ccc(F)cc4)c3C2)n1,Percent Effect,"30 µM, 30.03 µM",-9.847%
Cc1nc(N2Cc3cnn(Cc4ccc(F)cc4)c3C2)no1,Percent Effect,"30 µM, 30.03 µM",12.66%
CNc1cc(C)nc(N2Cc3cnn(Cc4ccc(F)cc4)c3C2)n1,Percent Effect,"30 µM, 30.03 µM",98.86%
Fc1ccc(Cn2ncc3c2CN(c2ncccn2)C3)cc1,Percent Effect,"30 µM, 30.03 µM",2.324%
CCNc1ccnc(N2Cc3cnn(Cc4ccc(F)cc4)c3C2)n1,Percent Effect,"30 µM, 30.03 µM",57.35%
Cc1cc(C)nc(N2Cc3cnn(Cc4ccc(F)cc4)c3C2)n1,Percent Effect,"30 µM, 30.03 µM",3.465%
CC(C)c1nn(C)c(Cl)c1CNCc1ccc(N(C)C)nc1.Cl,Percent Effect,"30.3 µM, […]",12.78%
CC(C)CN1CCC2(CCN(Cc3ccc(F)cc3)CC2)C1=O.O=C(O)C(F)(F)F,Percent Effect,"30.3 µM, […]",15.86%
Cc1cccc(CN2CCCC2c2cccc(CCC(=O)O)n2)c1 (stereo not drawn),Percent Effect,"30.3 µM, […]",-27.55%
Cc1cccc(CN2CCCCC2c2n[nH]cc2-c2cc(C)no2)c1.Cl (stereo not drawn),Percent Effect,"30.3 µM, […]",54.66%
Cc1nccc(C2CCCCN2Cc2cccc(F)c2)n1 (stereo not drawn),Percent Effect,"30.3 µM, […]",-5.435%
Cc1cc(C2CCCN2Cc2cc(-c3ccco3)on2)on1 (stereo not drawn),Percent Effect,"30 µM, 30.03 µM",-36.29%
Cc1cccc(CN2CCCC2c2cccc(Nc3nccs3)n2)c1 (stereo not drawn),Percent Effect,"30.3 µM, […]",33.44%
Cc1nc(C2CN(Cc3ccccc3C)CCO2)no1 (stereo not drawn),Percent Effect,"30.3 µM, […]",-23.18%
CN(CC1(O)CCCN(c2ccccn2)C1)C(=O)CCc1cccs1 (stereo not drawn),Percent Effect,"30.3 µM, […]",19.98%
Cc1ccc(CN(CCCN2CCOCC2)Cc2cnn(C)c2)o1.O=C(O)CC(O)(CC(=O)O)C(=O)O,Percent Effect,"30.3 µM, […]",-8.498%
CC(C)NC(=O)N1CC[C@H]2N(C)CC[C@@]2(C(=O)Nc2cccnc2)CC1,Percent Effect,"30.3 µM, […]",-97.82%
O=C1CC(N(C(=O)c2csc(-c3ccccc3)n2)C2CC2)C(=O)N1 (stereo not drawn),Percent Effect,"30 µM, 30.03 µM",9.836%
CN(CCO)CC1COCCN1C(=O)CCC1CCCC1.O=CO (stereo not drawn),Percent Effect,"30 µM, 30.03 µM",-33.47%
CCS(=O)(=O)N1Cc2ccccc2CC1C(=O)OCc1cc(C)no1 (stereo not drawn),Percent Effect,"30 µM, 30.03 µM",-34.32%
Cc1ccc(C(=O)N2C[C@@H]3CN(c4ncccn4)C[C@@H]3C2)cc1,Percent Effect,"30.3 µM, […]",-8.111%
CSCC[C@@H](CO)Nc1ccc(-c2nc(C3CC3)no2)cn1,Percent Effect,"30.3 µM, […]",19.73%
CN1CCc2c(C#N)c(NCc3cccnc3)n3cnnc3c2C1.Cl,Percent Effect,"30 µM, 30.03 µM",-8.696%
Cc1ccc(N(C)C2CCN(C(=O)c3ccsc3)CC2)nn1,Percent Effect,"30 µM, 30.03 µM",59.68%
COCC(O)CN(C)c1cc(C(F)(F)F)nc(-c2cccnc2)n1 (stereo not drawn),Percent Effect,"30 µM, 30.03 µM",57.96%
CCOc1cc([C@@H]2N[C@H](c3nccs3)Cc3ccsc32)ccc1OC,Percent Effect,"30.3 µM, […]",9.707%
CCNC(=O)[C@@H]1C[C@@H](N)CN1Cc1ccc(Sc2ccc(C)cc2)o1,Percent Effect,"30.3 µM, […]",100.1%
Cc1nc(C)c(S(=O)(=O)NC(=O)c2ccoc2)s1,Percent Effect,"30 µM, 30.03 µM",-10.98%
CN1CCN(c2nc(-c3cnn(C)c3)cs2)CC1,Percent Effect,"30 µM, 30.03 µM",-14.69%
COc1cccc(N2CCN(CC(O)c3cc(C)ccc3C)CC2)c1 (stereo not drawn),Percent Effect,"30 µM, 30.03 µM",-36.53%
Cc1ccc(-c2nnc(CN3CC(n4cc(C)cn4)C3)o2)cc1,Percent Effect,"30 µM, 30.03 µM",-4.601%
CN(CC1COc2ccccc2O1)C(=O)c1ccc(-c2cn[nH]c2)nc1 (stereo not drawn),Percent Effect,"30 µM, 30.03 µM",34.02%
CCCn1cc(-c2cc(-c3ccoc3)c(C#N)c(N)n2)c(C)n1,Percent Effect,"30 µM, 30.03 µM",-1.944%
COCC1CN(c2ccc(C)nn2)Cc2cnn(CC3CCOCC3)c21.O=C(O)C(F)(F)F.O=C(O)C(F)(F)F (stereo not drawn),Percent Effect,"30.3 µM, […]",-39.18%
Cc1ccc(CN(CCCn2ccnc2)Cc2[nH]cnc2C)s1.O=C(O)CC(O)(CC(=O)O)C(=O)O,Percent Effect,"30.3 µM, […]",19.63%
COCCN1CCC2(CCCN(Cc3ccoc3)C2)C1=O.O=C(O)C(F)(F)F (stereo not drawn),Percent Effect,"30.3 µM, […]",-22.78%
OC1(CN2CCC(Oc3cccc(C(F)(F)F)c3)CC2)CNCCOC1 (stereo not drawn),Percent Effect,"30 µM, 30.03 µM",-13.41%
FC(F)(F)Oc1ccc(-c2c[nH]c([C@@H]3COCCN3)n2)cc1,Percent Effect,"30 µM, 30.03 µM",62.77%
FC(F)(F)c1ccc(-c2c[nH]c([C@@H]3COCCN3)n2)cc1,Percent Effect,"30 µM, 30.03 µM",11.07%
Cc1ccc(NC2CCN(C(=O)c3ccsc3)CC2)nn1,Percent Effect,"30 µM, 30.03 µM",-24.89%
CCc1ccc(CN2Cc3nccn3CC(CN3CCOCC3)C2)o1.O=C(O)C(F)(F)F.O=C(O)C(F)(F)F.O=C(O)C(F)(F)F (stereo not drawn),Percent Effect,"30 µM, 30.03 µM",29.13%
Cc1ccsc1C(=O)N1CCC2(CC(N(C)c3ccncn3)C2)C1 (stereo not drawn),Percent Effect,"30.3 µM, […]",-9.037%
O=C(Nc1ccc(F)cc1)N1C[C@H]2C[C@H](C(=O)N3CCCC3)[C@@H](C1)O2,Percent Effect,"30.3 µM, […]",-4.677%
Cc1cc(=O)[nH]c(-n2nc(-c3cccs3)cc2N)n1,Percent Effect,"30 µM, 30.03 µM",-18.7%
CCc1c(C)nc(-n2nc(-c3cccs3)cc2N)[nH]c1=O,Percent Effect,"30 µM, 30.03 µM",63.75%
Cc1nc(-n2nc(-c3cccs3)cc2N)[nH]c(=O)c1C,Percent Effect,"30 µM, 30.03 µM",6.214%
Nc1c(N2CCOCC2)ncnc1N1CCOCC1,Percent Effect,"30.3 µM, […]",-8.78%
same,Percent Effect,"10 mM, 10 mM as filed; unlikely as a test dose",-35.44%
CCN1CC2(CC1=O)CN(Cc1ccco1)CCN(C(=O)C(C)C)C2.O=C(O)C(F)(F)F (stereo not drawn),Percent Effect,"30 µM, 30.03 µM",0.2286%
Cc1ccc(CN(CCCn2ccnc2)Cc2c(F)cccc2F)s1.O=C(O)CC(O)(CC(=O)O)C(=O)O,Percent Effect,"30.3 µM, […]",-13.01%
CN(Cc1ccncc1)Cc1cnn(-c2ccc(F)cc2)c1,Percent Effect,"30 µM, 30.03 µM",-38.94%
O=C(Cc1c(F)cccc1Cl)Nc1cc(N2CCOCC2)ncn1,Percent Effect,"30 µM, 30.03 µM",100.3%
O=C(Cc1c(F)cccc1Cl)Nc1cc(N2CCCC2)ncn1,Percent Effect,"30 µM, 30.03 µM",-1.859%
O=C(Cc1ccccc1Cl)Nc1cc(N2CCCC2)ncn1,Percent Effect,"30 µM, 30.03 µM",-11.61%
